Results: the supplement of paper PMC10681739

What was measured:
ETS1 [1] = target: T1, ETS1 (UniProt P14921); assay: ETS1 binding intensity (PBM fluorescence), ETS1 alone (arbitrary fluorescence units); higher = stronger binding; details: ETS1 concentration 1 nM; RUNX1 concentration 0 nM
T1 sequence: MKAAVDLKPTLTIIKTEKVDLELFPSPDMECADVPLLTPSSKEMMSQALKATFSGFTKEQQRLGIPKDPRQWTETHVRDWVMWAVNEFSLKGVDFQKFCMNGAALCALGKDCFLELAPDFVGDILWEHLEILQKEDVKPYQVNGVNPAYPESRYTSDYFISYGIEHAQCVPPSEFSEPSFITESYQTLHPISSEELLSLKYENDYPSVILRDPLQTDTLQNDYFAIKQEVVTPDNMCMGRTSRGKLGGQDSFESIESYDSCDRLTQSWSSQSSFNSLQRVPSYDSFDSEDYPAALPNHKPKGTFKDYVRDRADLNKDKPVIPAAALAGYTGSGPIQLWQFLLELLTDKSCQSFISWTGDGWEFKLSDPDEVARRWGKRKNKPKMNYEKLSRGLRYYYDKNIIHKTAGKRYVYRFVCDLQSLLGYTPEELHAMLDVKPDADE

RUNX1 [2] = target: RUNX1 (UniProt Q01196); assay: RUNX1 binding intensity (PBM fluorescence), RUNX1 alone (arbitrary fluorescence units); higher = stronger binding; details: RUNX1 concentration 2 nM; ETS1 concentration 0 nM
Chain of RUNX1 (Q01196 whole entry): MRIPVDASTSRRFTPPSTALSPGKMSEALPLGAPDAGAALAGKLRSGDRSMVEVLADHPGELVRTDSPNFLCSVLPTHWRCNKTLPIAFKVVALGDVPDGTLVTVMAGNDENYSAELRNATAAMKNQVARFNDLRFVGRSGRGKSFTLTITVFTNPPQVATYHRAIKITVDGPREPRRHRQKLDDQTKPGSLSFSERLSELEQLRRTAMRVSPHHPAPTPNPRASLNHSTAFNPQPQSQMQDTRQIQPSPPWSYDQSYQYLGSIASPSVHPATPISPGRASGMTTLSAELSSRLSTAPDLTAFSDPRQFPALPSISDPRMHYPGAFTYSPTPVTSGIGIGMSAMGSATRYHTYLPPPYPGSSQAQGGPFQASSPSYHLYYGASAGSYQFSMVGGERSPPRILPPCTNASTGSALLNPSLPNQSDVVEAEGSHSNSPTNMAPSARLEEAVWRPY
Procedure: (§1)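 Cooperative gcPBM on 36-bp genomic probes with neighbouring ETS1 and RUNX1 sites. Recombinant human RUNX1 (2 nM) was incubated alone or with ETS1 (25 nM) and detected with anti-RUNX1 antibody plus Alexa488 secondary. Values are medians over 4 replicate spots; the RUNX1+ETS1 data were normalised to the RUNX1-only data. The probes sit in constant array flanks that are not printed.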

ETS1 [3] = target: T1, ETS1; assay: ETS1 binding intensity (PBM fluorescence) in presence of RUNX1, normalised to ETS1-only experiment (arbitrary fluorescence units); higher = stronger binding; details: ETS1 concentration 1 nM; RUNX1 concentration 25 nM
RUNX1 [4] = target: RUNX1 (UniProt Q01196); assay: RUNX1 binding intensity (PBM fluorescence) in presence of ETS1, normalised to RUNX1-only experiment (arbitrary fluorescence units); higher = stronger binding; details: RUNX1 concentration 2 nM; ETS1 concentration 25 nM
Procedure: as §1
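For RUNX1 binding intensity (PBM fluorescence) in presence of ETS1, normalised to RUNX1-only experiment in this document: Full-length recombinant human ETS1 or RUNX1 bound to double-stranded 36-bp genomic probes on microarrays, detected by protein-specific primary antibody and Alexa488 secondary, spot fluorescence as median of four replicate spots.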
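For RUNX1 binding intensity (PBM fluorescence), RUNX1 alone in this document: Full-length recombinant human RUNX1 bound to double-stranded 36-bp genomic probes on a high-density microarray, scored as Alexa488 fluorescence per spot via anti-RUNX1 antibody, median of four replicate spots.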

Row | Sequence | ETS1 binding intensity (ETS1 [1]) | RUNX1 binding intensity (RUNX1 [2]) | ETS1 binding intensity (ETS1 [3]) | RUNX1 binding intensity (RUNX1 [4])
1 | GAGAACTTCCGGTGCGCTCCCCGGGACTGCGGTCCC | 3420 | 729 | 4920 | 2780
2 | CCAACGAGCACTTCCGCTTCCCGCAGCTCCAGCGGC | 2400 | 914 | 4270 | 2650
3 | CCGTGGAAGGAAACGCTGCCAACCGCAACAGAAATG | 479 | 1700 | 2770 | 3550
4 | ACAGATCCAAGGAAGCATATCCCGCAAGCAACTGTT | 460 | 797 | 589 | 875
5 | CCATTCTTCCGGTGGAGATGGCTGCGGCCGTGGCGG | 568 | 714 | 588 | 2240
6 | GAGGCGTTTCCGCCTCCTTTTCGCGGTTGCCTTCTC | 639 | 1060 | 761 | 2790
7 | TCTGATGTGCCTTCTTCCTGACCACAGCAACTACTA | 392 | 1250 | 511 | 1270
8 | GGGAACTCACACCGGAAACCACAGAACCAAGAGTGG | 7140 | 3800 | 16300 | 6540
9 | CCAGCTACACAGGATGCTGCGGTGGGCGGAATGCTC | 2160 | 801 | 9170 | 1970
10 | AGTTGTGTTTTAGGATGTGGTCAAAGCCCAACAGAG | 581 | 910 | 2150 | 1090
11 | TTACGACACTTCCGGCGACGCCCCGCAGCCTTCACC | 2890 | 834 | 2740 | 1880
12 | CCTCCCACCTTGGCAGGAAGCGGTTTATCAGATTAA | 4250 | 810 | 7770 | 2280
13 | GAGCAGTGGTGGGAAATGTGGGGTTGGGGGTAAAGG | 493 | 874 | 390 | 843
14 | AGTGGAGTAGGAACCGGAAAACCACAATAAGTCCCA | 2170 | 1470 | 12400 | 3630
